The source of these data is publication PMC10726135, “HNF4α isoforms regulate the circadian balance between carbohydrate and lipid metabolism in the liver”.

The full ranking holds about 18,000 sequences; the median of “log2 normalized intensity” is about 0.36, and the highest 2% start at about 7.3. The sample as a whole holds a higher share of the highest values than the screen did.

In the test the target is T1, HNF4alpha8 (COS-7 nuclear extract) (Homo sapiens, UniProt P41235-5 1-452).
T1 sequence: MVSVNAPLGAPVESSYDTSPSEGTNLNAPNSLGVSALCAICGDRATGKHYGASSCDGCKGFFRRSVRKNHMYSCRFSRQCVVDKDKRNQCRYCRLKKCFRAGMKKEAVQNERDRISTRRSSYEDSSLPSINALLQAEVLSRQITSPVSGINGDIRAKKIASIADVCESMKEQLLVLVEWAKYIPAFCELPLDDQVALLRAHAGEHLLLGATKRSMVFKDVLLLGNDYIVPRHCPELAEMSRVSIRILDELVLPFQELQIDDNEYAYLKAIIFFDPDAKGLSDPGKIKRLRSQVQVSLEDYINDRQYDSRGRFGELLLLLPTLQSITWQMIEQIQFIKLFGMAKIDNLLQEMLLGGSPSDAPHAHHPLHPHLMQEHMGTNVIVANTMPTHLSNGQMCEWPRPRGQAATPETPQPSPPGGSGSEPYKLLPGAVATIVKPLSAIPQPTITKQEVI
Put plainly: protein-binding microarray; COS-7 nuclear extract on double-stranded Agilent 4x180k PBM; binding buffer, salt, pH and temperature not given in the material; high values mean tight binding. Conditions: chain copies: 2; label: 3' end of strand 1 on the slide; dsDNA, one strand shown. Put shortly:
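A human HNF4α isoform was expressed in COS-7 cells by transient CaPO4 transfection, and nuclear extracts were prepared. These were applied to a custom Agilent SurePrint G3 4x180k array carrying ~44,000 test sequences in quadruplicate as double-stranded ~60-nt oligonucleotides, and an Agilent G2565CA scanner imaged bound HNF4α at 2-µm resolution. The background-corrected, normalized gProcessedSignal from Agilent software was used as the binding signal.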
Regarding “TATTGAGAAGAAACCTTTGCCCAACAGGATGCCTAGGGAGATTAGAGTATCGGTCGA”, the binding signal was determined as 2.13 log2 normalized intensity. As for “ATGTGCCCTTTGGACAGAAATATCAGCAAGGCCTAGGGAGATTAGAGTATCGGTCGA”, the binding signal is 3.43 log2 normalized intensity. For “ATTCTTTGCCATGACCTTTGAAGCCCAGAAGCCTAGGGAGATTAGAGTATCGGTCGA” the value was 5.57 log2 normalized intensity; for “GTTATCACAGGCTTGGAATGTTTCTGTATCGCCTAGGGAGATTAGAGTATCGGTCGA”, 0.74 log2 normalized intensity.

In the case of “GGGGAAATGACCTTTGTCCAGCTGTGCCGAGCCTAGGGAGATTAGAGTATCGGTCGA”, the binding signal turned out to be 7.01 log2 normalized intensity.

On to “CCTCTGAAAACTTTTACTGGGAAGAGATAAGCCTAGGGAGATTAGAGTATCGGTCGA”, for which the binding signal was found to be -0.817 log2 normalized intensity.

As to “TCTGATACATTGGACAACTGTACTTTGGACGCCTAGGGAGATTAGAGTATCGGTCGA”, the binding signal came to 8.02 log2 normalized intensity. Regarding “AGTGCGATGATCATGGCTCACTGCACCTTGGCCTAGGGAGATTAGAGTATCGGTCGA”, the binding signal came to 0.737 log2 normalized intensity. With “GCATGACCTCAACTCTCAGTTTGGCTCTTAGCCTAGGGAGATTAGAGTATCGGTCGA”, the binding signal is 0.116 log2 normalized intensity.

In the case of “GCGCATCGGGCGCCAGCGCCCCCGTGTGGCGCCTAGGGAGATTAGAGTATCGGTCGA”, the binding signal turned out to be 1.2 log2 normalized intensity. For “TACTTTGGACTGGGGACCTGGTCTGAGATAGCCTAGGGAGATTAGAGTATCGGTCGA” the value was 1.25 log2 normalized intensity; for “AGCAGCCTCAGTGGCTCACAAATGGAGTTTGCCTAGGGAGATTAGAGTATCGGTCGA”, 1.92 log2 normalized intensity. Regarding “CTTTGGAACCTGCCCTCTGTCCCATGGTGTGCCTAGGGAGATTAGAGTATCGGTCGA”, the binding signal turned out to be 2.85 log2 normalized intensity.

In the case of “CTTTGAGATTTGCATTCATGATCTTAGATAGCCTAGGGAGATTAGAGTATCGGTCGA”, the binding signal is 0.242 log2 normalized intensity.

On to “TGGCCAAAGTTCAGTAAATCTTAGAGAACAGCCTAGGGAGATTAGAGTATCGGTCGA”, for which the binding signal is 2.27 log2 normalized intensity. For “ATTTTGGACTTTGTGCAAATGGAAAATTGTGCCTAGGGAGATTAGAGTATCGGTCGA” the value was 3.52 log2 normalized intensity. As for “ATGCCAGATGACCTTTGCCCTTGACTTTTTGCCTAGGGAGATTAGAGTATCGGTCGA”, the figure is 9.28 log2 normalized intensity; as for “TCTTCAAGGAGGTGAACTTTGAGACTATCCGCCTAGGGAGATTAGAGTATCGGTCGA”, 5.2 log2 normalized intensity. In the case of “AGACTTTTTTTTTCTTAATTGCCCTTTGCCGCCTAGGGAGATTAGAGTATCGGTCGA”, the binding signal was determined as 5.04 log2 normalized intensity. With “TCTTTTTAATCAATAATCTTTGCCCTTGAAGCCTAGGGAGATTAGAGTATCGGTCGA”, the binding signal was 3.49 log2 normalized intensity. For the sequence “GGCTAAACCTAGCCCCCTTTCCCTTATCTTGCCTAGGGAGATTAGAGTATCGGTCGA”, the binding signal came out at 2.81 log2 normalized intensity.

Consider “ATATCCCTGAGAGGCCAGTTTGACCTTTGCGCCTAGGGAGATTAGAGTATCGGTCGA”, for which the binding signal stood at 8.82 log2 normalized intensity.

Take “TCTTCCTAGGCAATCCCATGACCTTTGTACGCCTAGGGAGATTAGAGTATCGGTCGA”: the binding signal came to 9.08 log2 normalized intensity.

As for “AACCTTTGCCCCAGCTGTCACCCAGCCAGAGCCTAGGGAGATTAGAGTATCGGTCGA”, the binding signal came to 4.16 log2 normalized intensity. “CACTTACAAGTGTACAAAGGTCACTTCTGTGCCTAGGGAGATTAGAGTATCGGTCGA”: the binding signal turned out to be 7.03 log2 normalized intensity. For the sequence “TTCTTCCTGTTTGACCTTCGAACCCTTGCCGCCTAGGGAGATTAGAGTATCGGTCGA”, the binding signal was 9.64 log2 normalized intensity.

As for “TCATTTCTGCTTGCAACCAAAGGAGTCCTGGCCTAGGGAGATTAGAGTATCGGTCGA”, the binding signal stood at -0.447 log2 normalized intensity. For “TTTCATTCCACTGACTTGCAACCTTTGCCCGCCTAGGGAGATTAGAGTATCGGTCGA”, the binding signal came to 7.51 log2 normalized intensity. For “TGAGACATGAATCCATCCCACCTCACTTATGCCTAGGGAGATTAGAGTATCGGTCGA”, the binding signal was 1.12 log2 normalized intensity. As for “AGCTCGCTCAGCTGGTTGCCCCTTTGACCCGCCTAGGGAGATTAGAGTATCGGTCGA”, the binding signal was 8.48 log2 normalized intensity. For “AGTCTGCTCAAGTCTTTTAGAATGTGGATGGCCTAGGGAGATTAGAGTATCGGTCGA” the value was 1.71 log2 normalized intensity. On to “CGCCGCCTCTGCCTCTTGACCCCTTGGCCCGCCTAGGGAGATTAGAGTATCGGTCGA”, for which the binding signal turned out to be 5.9 log2 normalized intensity. As for “CCTAGCCCCACCAAACTGACAGGTTAGACTGCCTAGGGAGATTAGAGTATCGGTCGA”, the binding signal was 2.33 log2 normalized intensity. As to “GAGCTCAGTCACAGCAGTGGACTTTGACCTGCCTAGGGAGATTAGAGTATCGGTCGA”, the binding signal amounted to 11.7 log2 normalized intensity. For “TGGTTTTCCAATCTGGTGAAAGATGATGAGGCCTAGGGAGATTAGAGTATCGGTCGA” the value was 0.365 log2 normalized intensity. For “GAAGGAGAGAGAGGGAGAGTGGCCTTTGGAGCCTAGGGAGATTAGAGTATCGGTCGA” the value was 4.12 log2 normalized intensity; for “ACCTCTGTAATAACTGCAGTGCCACTCGGGGCCTAGGGAGATTAGAGTATCGGTCGA”, -0.418 log2 normalized intensity. With “AGATCCATTGCATGTGCATTTCACAATAGGGCCTAGGGAGATTAGAGTATCGGTCGA”, the binding signal was found to be 0.639 log2 normalized intensity. As for “TAGATAAGAGCTGAGGAAGTGCTGACCTTTGCCTAGGGAGATTAGAGTATCGGTCGA”, the figure is 6.57 log2 normalized intensity. Turning to “CTGCCCTTCTGACCTCCCAGGGATACTGTGGCCTAGGGAGATTAGAGTATCGGTCGA”, the binding signal stood at 2.99 log2 normalized intensity.

For the sequence “TGTGCTGCCCCCGATAGCACTATTAGTCTTGCCTAGGGAGATTAGAGTATCGGTCGA”, the binding signal worked out at 3.06 log2 normalized intensity. For “CTCGGCATCATGCCCTTTGGCCCCCAGAGCGCCTAGGGAGATTAGAGTATCGGTCGA” the value was 7.18 log2 normalized intensity.
